# Experimental data published in the supplement of paper PMC4371806.
# In all, about 2,300 compounds were measured (“plate-normalized OD600 growth (mean of duplicates)”: median about 0.29, lowest 2% from about 0.22 on). This is one part of a sample in which the lowest values are shown more often than they occur.
# System: Escherichia coli BW25113
# Assay: plate-normalized OD600 growth (mean of duplicates) (OD600 (normalized)); higher = more growth (less inhibition)
# Conditions: 10 µM
# Method: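 E. coli BW25113 in LB (100 µl, 96-well, no shaking) was exposed to 10 µM of each compound from a ~30,000-member library and grown at 37°C for 24 h or 15°C for 48 h, in duplicate. Growth was read as OD600 and the duplicate ODs were normalized across screening plates to correct plate-to-plate variation. Hits were >3σ below the mean OD600 at 15°C and <2σ below the mean at 37°C.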
Structure (SMILES),"plate-normalized OD600 growth (temperature: 15°C, 48 h)","plate-normalized OD600 growth (temperature: 37°C, 24 h)"
CCOC(=O)c1ccc(-c2ccc(/C=C(\C#N)C(=O)NC3CCCCC3)o2)cc1,0.241,0.604
CC1(C)C2CCC1(C)C(N/C(=C(/C(Cl)=C(Cl)Cl)[N+](=O)[O-])n1nnc3ccccc31)C2 (stereo not given),0.253,0.629
NS(=O)(=O)c1ccc(CCn2c(-c3ccc(S(=O)(=O)N4CCCC4)cc3)csc2=Nc2cccc(C(F)(F)F)c2)cc1,0.257,0.65
COc1cc(OC)c(C2C(C#N)=C(N)Oc3n[nH]c(-c4cccnc4)c32)cc1OC (stereo not given),0.244,0.612
Cc1ccc2nc(Cl)c(C=Nc3ccccn3)cc2c1,0.226,0.611
Cc1cc(C(O)(C(F)(F)F)C(F)(F)F)cc(C)c1O,0.249,0.618
CC(=O)C1C(=O)CC(C)(O)C(C(C)=O)C1c1ccc(Br)cc1 (stereo not given),0.25,0.616
N=c1c(S(=O)(=O)c2ccccc2)c(N)c(CO)c2sc3ccccc3n12,0.236,0.601
Cc1cc(NC(=NS(=O)(=O)c2ccc(Br)cc2)c2ccccc2)c(Cl)c(C)c1O,0.214,0.634
Cc1cccc(-n2c(C)cc(C=Nc3ccc(Cl)cc3O)c2C)c1,0.249,0.613
O=[N+]([O-])c1ccc2c(c1)S(=O)(=O)N=C2Nc1cc(Cl)ccc1Cl,0.251,0.626
Cc1onc(-c2ccccc2Cl)c1C(=O)Nc1ccc(S(=O)(=O)Nc2nccs2)cc1,0.246,0.614
Cc1ccc(C2=Nc3ccccc3N=C(C(Cl)Cl)C2)cc1,0.25,0.629
CCCCOc1cccc(NC(=O)CCSc2nccn2C)c1,0.25,0.643
Cc1oc(CC(C)C)cc1C(=O)Nc1cccc(C(=O)O)c1,0.255,0.643
CCOC(=O)/C(C(C)=O)=C1/SCC(C)S1 (stereo not given),0.235,0.609
CN1N=C(SCc2ccc(Cl)cc2Cl)Sc2c1cnn(C)c2=O,0.25,0.591
COc1ccc(Cc2nnc(-c3ccc(-c4cccs4)s3)o2)cc1,0.258,0.615
Clc1ccc2nc(N3CCOCC3)nc(-c3ccccc3)c2c1,0.251,0.61
CCOC(=O)c1ccc(-n2nnnc2C(c2ccc(Cl)cc2Cl)N2CCOCC2)cc1 (stereo not given),0.241,0.645

Structure (SMILES),"plate-normalized OD600 growth (temperature: 15°C, 48 h)","plate-normalized OD600 growth (temperature: 37°C, 24 h)"
COc1cc(CCNC(=O)OC(C)(C)C)c([S+]([O-])CSCc2ccccc2)cc1OC (stereo not given),0.238,0.613
Cc1sc(NC(=O)c2cc3ccccc3oc2=O)nc1-c1ccc(-c2ccccc2)cc1,0.253,0.625
O=S(=O)(c1cc(Br)c(Br)s1)N1CCCCC1,0.262,0.63
O=c1[nH]nc(-c2ccc(N3CCN(CCO)CC3)c([N+](=O)[O-])c2)c2ccccc12,0.242,0.616
Cc1ccccc1OCC(=O)Nc1cccc(N2C(=O)c3ccccc3C2=O)c1,0.235,0.661
O=C(O)c1oc(C(=O)O)c(OCc2ccccc2)c1OCc1ccccc1,0.263,0.637
N/C(=N\OC(=O)c1ccno1)c1ccc(C(F)(F)F)cc1,0.253,0.612
COc1ccc(S(=O)(=O)N(Cc2ccccc2)c2ccccc2C(=O)N/N=C(\C)c2ccccc2O)cc1,0.259,0.618
Cc1cc(O)c(C)c(O)c1/C=N/NC(=O)CNC(=O)c1ccco1,0.245,0.61
O=C(O)c1cccc(N=Cc2ccc(OCc3ccc(F)cc3)cc2)c1,0.225,0.684
O=[N+]([O-])c1ccc(OCCCOc2ccc([N+](=O)[O-])cc2)cc1,0.238,0.596
COCc1cc(C)c2c(n1)sc1c2nc(C)n2c3ccccc3nc12,0.244,0.619
CCOc1ccc(-c2[nH]nc3c2C2(C(=O)Nc4ccc(C)c(Br)c42)C(C#N)=C(N)O3)cc1 (stereo not given),0.245,0.6
O=c1[nH]c(-c2cn[nH]c2-c2ccc(F)cc2)nc2sc3c(c12)CCCC3,0.237,0.637
COc1ccc(C2CC(=O)N2C2(C(=O)Nc3c(C)cccc3C)CCCCC2)cc1OC (stereo not given),0.24,0.605
COc1cc(C=NCc2ccco2)ccc1O,0.242,0.622
CSc1ccc(/C=C2\N=C(c3ccccc3)N(c3ccc(C(=O)Nc4ccc(Br)cc4)cc3)C2=O)cc1,0.257,0.649
O=C(NC(=S)Nc1ccc(Cc2ccncc2)cc1)c1cccc2ccccc12,0.259,0.614
COc1ccc(OC)c(NC(=O)c2ccc(N3C(=O)/C(=C/c4ccc(Cl)cc4)N=C3c3ccccc3)cc2)c1,0.216,0.634
COc1ccc(Nc2nc(Cl)nc(NCCC3=CCCCC3)n2)cc1,0.257,0.602

Structure (SMILES),"plate-normalized OD600 growth (temperature: 15°C, 48 h)","plate-normalized OD600 growth (temperature: 37°C, 24 h)"
O=C(/C=C/c1cccs1)C(C(=O)c1ccccc1)=C1SCCCCS1,0.244,0.615
Cc1cc(C)c(C(=O)CSc2nc3ccccc3[nH]2)c(C)c1,0.213,0.626
CCOc1cc(/C=N/n2cnc3sc4c(c3c2=O)CCCC4)cc(Br)c1OCc1ccc(Cl)cc1,0.245,0.619
Clc1cccc(CN2CCN(Cc3ccco3)CC2)c1,0.237,0.636
C/C(CC(=O)Nc1ccc(N(C)C)cc1)=N\NC(=O)COc1ccc(C)cc1,0.236,0.627
O=C(Nc1ccc(Cl)cc1Cl)c1cnccn1,0.245,0.607
O=C(CC1CCC1)Nc1cc(Cl)ccc1Cl,0.256,0.619
CCOC(=O)c1c(N)oc2c(-c3ccc(C)c(Cl)c3)c3c(C(=O)OCC)c(N)oc3cc12,0.218,0.622
Cc1nc(Nc2ccc(F)cc2)c2oc3ccccc3c2n1,0.245,0.613
CC(C)(C)OC(=O)NC1CCN(C(=O)c2ccc(Cl)cc2Cl)CC1,0.244,0.629
CCOc1ccc(NC(=O)CC2S/C(=N\N=C\c3ccc(C)s3)NC2=O)cc1 (stereo not given),0.222,0.624
CCN1CCN(CCC(=O)Nc2ccccc2)CC1,0.228,0.624
Cc1nnn(-c2nonc2N)c1C(=O)NNC(=O)c1ccc(Cl)c(Cl)c1,0.243,0.606
Cc1ccc(C(=O)c2sc3nc(-c4cccs4)cc(C(F)(F)F)c3c2N)cc1,0.239,0.623
COC(=O)C1=NN(c2ccccc2Cl)C2(S1)c1ccccc1C(C)=NN2c1ccccc1 (stereo not given),0.234,0.641
Cc1noc(N)c1C(N)=S,0.247,0.612
O=C(NNC(=O)c1ccccc1OCc1ccccc1)c1ccc(Cl)c(Cl)c1,0.216,0.606
Nc1ccccc1C(=O)Nc1cc(C(=O)O)cc(C(=O)O)c1,0.232,0.625
CCOc1ccc(C(C)(C)C(=O)Nc2ccc(C(=O)/C=C/c3ccco3)cc2)cc1,0.266,0.639
C=CCn1c(Sc2ncc([N+](=O)[O-])s2)n[nH]c1=O,0.181,0.588
